Screens (PubChem)
Hits are enriched below; roughly 12% of the tested compounds scored in any of these assays.
HP1b binding inh – HTS for Inhibitors of HP1-beta Chromodomain Interactions with Methylated Histone Tails | Chromobox protein homolog 1 (Homo sapiens), P83916 | AlphaScreen HP1-beta / biotin-H3K9me3 peptide binding | Potency, µM (highest dose often 114 µM), inactives show at the top dose activity change, negative = inhibition, usual class: inhibitors | 0.56% of 390,000 active | AID 540317, 2011; further: potency means the concentration at half of the fitted maximal effect; nearly all actives have a fitted effect of over 70% in size
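AlphaScreen: HP1-beta (50 nM) preformed 30 min with biotin-H3(1-18)K9me3 peptide (50 nM) in PBS pH 7.4, 0.01% Tween-20. Compound added for 30 min at RT, then streptavidin donor/nickel chelate acceptor beads (10 ug/mL) for 30 min.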
BAZ2B block – qHTS Assay for Inhibitors of BAZ2B; AlphaScreen BAZ2B-H3K14Ac peptide displacement; Potency, µM (top dose mostly 114 µM), for inactives: top-dose activity change, negative = inhibition, actives largely listed as inhibitors; 4.4% of 360,000 active; further: potency means the concentration at half of the fitted maximal effect; on the % scale 0 is the no-effect control and ±100 the full control effect; nearly all actives have a fitted effect of over 60% in size
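Inhibition is scored as reduced AlphaScreen emission. The BAZ2B/b-H3(5-23)K14Ac complex (50 nM each) in PBS pH 7.4, 0.01% Tween-20 meets compound (up to 110 uM) for 30 min at RT before bead addition.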
Sfp PPTase inh – qHTS Assay for Inhibitors of Bacillus subtilis Sfp phosphopantetheinyl transferase (PPTase). 4'-phosphopantetheinyl transferase ffp (Bacillus subtilis), Q9F4F7. Biochemical Sfp PPTase activity, qHTS. Potency, µM, for inactives: largest response in the series, negative = inhibition, usual class: inhibitors. 3.5% of 310,000 active. AID 1490, 2009;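 further: the enzyme is Sfp with the accession as filed and its product quenches rhodamine fluorescence; potency means the concentration at half of the fitted maximal effect; 0% = enzyme reaction without inhibitor and -100% = no enzyme wells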
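With Hepes-Na pH 7.6 buffer containing 10 mM MgCl2, Sfp (15 nM) modified BHQ-2-YbbR (12.5 uM) using rhodamine-CoA (5 uM). Two reads 30 minutes apart at 525/598 nm yielded each well's rate.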
JMJD2A Tudor inh – qHTS Assay for Inhibitors of JMJD2A-Tudor Domain | Potency, µM (series often up to 114 µM), inactives show at the highest dose activity change, negative = inhibition, actives largely listed as inhibitors | 4.4% of 390,000 active | Lysine-specific demethylase 4A (Homo sapiens), O75164 | AlphaScreen JMJD2A-Tudor / H3K4me3 peptide binding; further: potency means the concentration at half of the fitted maximal effect; on the % scale 0 is the no-effect control and ±100 the full control effect; nearly all actives have a fitted effect of over 50% in size
Target sequence (O75164 whole entry, looked up, the tested form may be a part): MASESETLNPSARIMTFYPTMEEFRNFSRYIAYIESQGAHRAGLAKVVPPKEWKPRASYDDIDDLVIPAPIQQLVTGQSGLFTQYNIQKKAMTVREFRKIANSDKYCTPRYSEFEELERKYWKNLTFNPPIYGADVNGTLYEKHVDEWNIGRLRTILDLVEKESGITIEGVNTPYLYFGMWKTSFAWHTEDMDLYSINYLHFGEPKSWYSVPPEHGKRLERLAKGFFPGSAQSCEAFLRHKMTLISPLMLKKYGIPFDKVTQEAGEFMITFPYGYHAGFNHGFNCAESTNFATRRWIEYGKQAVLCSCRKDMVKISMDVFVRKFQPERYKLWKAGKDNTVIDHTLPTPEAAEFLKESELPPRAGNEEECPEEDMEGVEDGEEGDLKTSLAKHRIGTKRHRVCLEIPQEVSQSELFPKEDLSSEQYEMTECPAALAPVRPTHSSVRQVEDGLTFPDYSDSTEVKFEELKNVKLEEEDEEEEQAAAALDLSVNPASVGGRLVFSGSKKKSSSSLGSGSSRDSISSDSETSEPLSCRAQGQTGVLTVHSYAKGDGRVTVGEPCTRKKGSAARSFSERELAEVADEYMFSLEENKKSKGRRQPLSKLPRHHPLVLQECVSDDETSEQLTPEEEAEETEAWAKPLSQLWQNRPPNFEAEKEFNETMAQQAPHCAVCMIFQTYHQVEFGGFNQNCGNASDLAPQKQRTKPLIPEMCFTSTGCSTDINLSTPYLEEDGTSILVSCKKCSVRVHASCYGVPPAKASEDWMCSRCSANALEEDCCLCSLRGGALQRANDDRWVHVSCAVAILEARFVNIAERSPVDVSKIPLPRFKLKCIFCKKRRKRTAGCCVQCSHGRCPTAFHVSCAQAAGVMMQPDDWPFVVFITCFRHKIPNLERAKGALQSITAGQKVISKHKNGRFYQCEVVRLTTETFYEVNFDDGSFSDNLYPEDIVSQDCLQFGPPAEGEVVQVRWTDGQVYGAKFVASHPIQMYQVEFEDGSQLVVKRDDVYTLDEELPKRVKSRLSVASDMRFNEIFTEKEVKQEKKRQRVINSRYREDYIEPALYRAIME
G9a inh – qHTS Assay for Inhibitors of Histone Lysine Methyltransferase G9a | Histone-lysine N-methyltransferase EHMT2 (Homo sapiens), Q96KQ7 | G9a H3K9 monomethylation, AlphaScreen, 2 h | Potency, µM (doses to about 102 µM), for inactives: at the highest dose activity, negative = inhibition, usual class: inhibitors | 8.8% of 350,000 active | AID 504332, 2011; further: potency means the concentration at half of the fitted maximal effect; on the % scale 0 is the no-effect control and ±100 the full control effect; nearly all actives have a fitted effect of over 75% in size
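Compounds were preincubated with 20 nM G9a for 15 min, after which biotinylated H3K9 peptide (500 nM) and SAM (20 uM) started a 2 h room-temperature reaction. Monomethylated product was quantified by antibody-based AlphaScreen chemiluminescence.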
L3MBTL1 block – qHTS Assay for the Inhibitors of L3MBTL1; Lethal(3)malignant brain tumor-like protein 1 (Homo sapiens), Q9Y468; AlphaScreen L3MBTL1–H3K9me1 peptide binding; Potency, µM (highest dose often 57.1 µM), inactives show at the top dose activity, negative = inhibition, usual class: inhibitors; 0.66% of 230,000 active; AID 485360, 2010; further: potency means the concentration at half of the fitted maximal effect; on the % scale 0 is the no-effect control and ±100 the full control effect; nearly all actives have a fitted effect of over 60% in size
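AlphaScreen assay: L3MBTL1 (50 nM final) was preincubated 30 min at room temperature with biotinylated H3(1-15)K9me1 peptide (75 nM final), then 30 min with library compounds; streptavidin donor and nickel chelate acceptor beads (10 ug/mL final) added, 30 min dark.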
Sfp inh conf – Confirmation qHTS Assay for Inhibitors of Bacillus subtilis Sfp phosphopantetheinyl transferase (PPTase); shares compounds with Sfp PPTase inh; Sfp PPTase enzymatic assay, qHTS titration; Potency, µM (highest dose often 114 µM), for inactives: top-dose activity change, negative = inhibition, most hits filed as inhibitors; 79% of 380 active; AID 2701, 2010;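 further: potency means the concentration at half of the fitted maximal effect; plate controls were uninhibited Sfp reaction for no effect and no enzyme control for full effect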
Sfp PPTase gel – Gel-Based Assay for Inhibitors of Bacillus subtilis Sfp phosphopantetheinyl transferase (PPTase); shares compounds with Sfp PPTase inh; purified Sfp, gel-based phosphopantetheinylation read-out; Potency, µM, actives largely listed as inhibitors; 20% of 210 active; AID 2707, 2010;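 active means potency below 100 µM; inconclusive means dose-dependent response but potency above 100 µM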;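 further: band intensities scaled against SCH202676 control wells before curve fitting; potency is an IC50 for inhibitors of Sfp transfer activity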
* marks the source's active call; other numbers are inactive results; i = inactive; ? = inconclusive; . = no result given; ! = not active in a repeat; [ ] = dose if it differs, or a comment. Unless noted, the call rests on the fitted dose curve; in most records, active means well fitted curve in the direction sought with a large enough effect; inconclusive means small, poorly fitted or top-dose-only effect, or another doubt; inactive means no such curve, though single readings can be large; an effect the other way counts as inactive or inconclusive.

SMILES	HP1b binding inh	BAZ2B block	Sfp PPTase inh	JMJD2A Tudor inh	G9a inh	L3MBTL1 block	Sfp inh conf	others
COC(=O)c1sc2ccccc2c1N	-1%	13%	14µM*	-28%	?	2%	47µM*
CCCC(=O)Nc1nc2ccc(OCC)cc2s1	23%	2%	7%	-14%	-33%	-11%	.
O=C(N/N=C/c1ccc(C(=O)O)cc1)C(=O)N1CCCCCC1	22%	1%	5%	-2%	.	.	.
O=C(COC(=O)/C=C/c1ccco1)NCc1ccccc1Cl	24%	15%	7.9µM*	-13%	45µM*	18%	37µM*	Sfp PPTase gel=i
CCc1ccc(CNc2ccc(O)cc2)cc1	-86%	40µM*	11µM*	56µM*	?	7.9µM*	37µM*	Sfp PPTase gel=i
CCc1c(C)nc2cc(-c3cc(OC)cc(OC)c3)nn2c1N1CCCC1	62%	12%	16µM*	7%	35%[59 µM]	-8%[11.4 µM]	47µM*
CN(C)CCCNC(=O)c1ccc(-c2nc(-c3ccc(Cl)cc3)cs2)cc1	-2%	-35%	25µM*	-31%	?	0%	59µM*	Sfp PPTase gel=i
CC(NC(=O)c1sc2cc([N+](=O)[O-])ccc2c1Cl)C(C)(C)C (stereo not given)	6.3µM*	-16%	7.9µM*	50µM*	1.6µM*	0%	0.53µM*	Sfp PPTase gel=0.69µM*
COc1cccc(NC(=O)CN(C)C(C)C(=O)Nc2ccc(C(C)=O)cc2)c1 (stereo not given)	22%	-19%	15%	-17%	-1%	6%	.
O=C(/C=C/c1ccncc1)c1ccc(NC(=O)c2ccccc2F)cc1	-2%[57 µM]	50µM*	5.6µM*	56µM*	14µM*	-4%	53µM*
O=C(CSc1nnc(Cn2c(=O)sc3ccccc32)n1-c1ccccc1)N1CCCC1	55%	-1%	16%	-7%	-10%[59 µM]	-1%	.
O=C(c1csnn1)N1CCC[C@@]2(CCN(Cc3cc(C(F)(F)F)cc(C(F)(F)F)c3)C2)C1	.	.	7%	.	-4%[12.7 µM]	.	.
N#C/C(=C/c1ccc(N2CCCCCC2)o1)c1cccc(F)c1	?	?	0.56µM*	40µM*	?	.	21µM*	Sfp PPTase gel=?
Clc1ccc(-c2nn3c(C4COc5ccccc5O4)nnc3s2)cc1 (stereo not given)	?	-22%	14µM*	-23%	7.1µM*	-1%	33µM*
C/C1=C2N=C(/C=C3N=C(/C(C)=C4\[N-]C(C)(C5N=C1C(C)(CCC(=O)NCC(C)OP(=O)([O-])O[C@H]1C(O)C(n6cnc7cc(C)c(C)cc76)O[C@@H]1CO)C5CC(N)=O)C(C)(CC(N)=O)C4CCC(N)=O)C(C)(CC(N)=O)C\3CCC(N)=O)C(C)(C)C/2CCC(N)=O.[CH2-]C1OC(n2cnc3c(N)ncnc32)C(O)C1O.[Co] (stereo not given in full)	.	.	12%	.	?	.	.
N#C/C(=C\c1cccnc1)c1ccc(Br)cc1	44%	4%	4%	4%	1%	15%	.
COC(=O)C(=Cc1ccc(-c2ccsc2C(=O)OC)o1)C(=O)OC	35%	-2%	-3%	-16%	-3%	-5%	.
CO/N=C(\C(=O)N[C@@H]1C(=O)N2C(C(=O)[O-])=C(C[n+]3cccc4c3CCC4)CS[C@H]12)c1csc(N)n1	.	.	56µM*	.	-27%[12.7 µM]	.	42µM*	Sfp PPTase gel=56µM*
CCSc1nnc2c(n1)OC(c1cc(OC)c(OC)c(OC)c1)Nc1ccccc1-2 (stereo not given)	28%	2%	.	-12%	-10%[59 µM]	.	.
CCc1c(C)nc2cc(-c3ccc(OC)c(OC)c3)nn2c1N1CCCC1	12%	3%	6.3µM*	-18%	3%	-6%	?
NC1=NC(=Nc2cccc(S(N)(=O)=O)c2)c2ccccc21	43%	-2%	0%	-13%	-1%	8%	.
CC(C)N(C(=O)Nc1ccc2nsnc2c1)C(C)C	-14%	-1%	4.5µM*	79µM*	.	-76%	24µM*	Sfp PPTase gel=i
O=C(O)CNc1nc(-c2ccccc2)c2cc([N+](=O)[O-])ccc2n1	20%	79µM*	6.3µM*	-22%	7.9µM*	-12%	15µM*	Sfp PPTase gel=?
O=C(C1CC1)N1CCC(C(O)(c2ccccc2)c2ccccc2)CC1	17%	-3%	8%	28%	-21%[59 µM]	.	.
Cc1cc2ccccc2n1CCNC(=O)c1ccc(Br)o1	?	?	13µM*	?	35µM*	-9%	24µM*
SMILES	HP1b binding inh	BAZ2B block	Sfp PPTase inh	JMJD2A Tudor inh	G9a inh	L3MBTL1 block	Sfp inh conf	others
O=C(O)C(O)c1ccco1 (stereo not given)	?	8.9µM*	45µM*	22µM*	11µM*	5µM*	?	Sfp PPTase gel=i
CCc1ccc(-c2nn(CC(=O)NCc3ccccc3)c3c2cnc2ccc(C)cc23)cc1	7%	-3%	.	-21%	3%[59 µM]	.	.
COC(=O)c1c(N2C(=O)CC(Sc3ccccc3C(=O)O)C2=O)sc2c1CCCC2 (stereo not given)	7%	50µM*	1.6µM*	-29%	1.4µM*	-4%	33µM*
O=C(O)CCC(=O)Nc1sc2c(c1C(=O)Nc1ccccc1)CCCCC2	-13%	-18%	13µM*	-32%	28µM*	.	15µM*
CCN(CC)c1ccc(NC(=O)COC(=O)CSc2ccc(Br)cc2C)cc1	16µM*	10µM*	3.5µM*	18µM*	8.9µM*	?	?	Sfp PPTase gel=?
Cc1ccccc1CS(=O)(=O)Cc1ccc(C(=O)NCCc2ccc(Cl)cc2)o1	25%	-1%	.	-1%	0%[59 µM]	.	.
Cc1ccc(SCC(c2ccccc2)N2CCN(CC(C)C)CCC2=O)cc1 (stereo not given)	24%	.	-12%	-13%	.	.	.
CCc1ccc(CNC(=O)CCc2c(C)nn(-c3ccc(N4CCCCC4)nn3)c2C)cc1	13%	-24%	.	-23%	-3%[59 µM]	.	.
O=C(NCc1ccco1)c1csc2c1CCCCC2	2%	-30%	9%	-18%	-9%[12.7 µM]	.	?	Sfp PPTase gel=i
COc1ccc(-c2nc3c4ccccc4n(CC(=O)Nc4cc(F)ccc4F)c(=O)n3n2)cc1	25%	-7%	.	-15%	-16%[59 µM]	.	.
CC(=O)c1cccc(S(=O)(=O)N2CCCC(c3nc(-c4ccc(C)o4)no3)C2)c1 (stereo not given)	3%	-29%	56µM*	-23%	4µM*	-5%	24µM*
O=C(Nc1nnc(COc2ccc(Cl)cc2)s1)c1cccs1	?	5%	14µM*	-23%[11.4 µM]	?	-7%	24µM*
OC[C@H]1OC(O)(CN2CCOCC2)[C@H](O)[C@@H]1O (stereo not given in full)	.	.	-3%	.	.	.	.
Cc1noc(C)c1S(=O)(=O)NCCc1csc2nc(-c3ccc(Cl)cc3)nn12	26%	2%	.	-10%	-5%[59 µM]	.	.
CC(=O)N=c1sc(S(N)(=O)=O)nn1C	34%	-17%	25µM*!	-7%	13µM*	4%	47µM*	Sfp PPTase gel=i
